In PubChem BioAssay (EPA / NIEHS):
Values joined by “and” are separate entries in the source; they are usually repeats but may differ in a detail not shown here. Equal values may be shown once. Where a structure was tested more than once in an assay, its records may differ in their call. Active and inactive are the calls of the source. The calls were made as follows: active = hit-call score of the fitted dose curve at least 0.9, where 1 is the maximum; inactive = score below 0.9.

What was measured:
[1] = target: CCAAT/enhancer-binding protein beta (Homo sapiens) (UniProt P17676); assay: ATG_C_EBP_CIS: Attagene CIS-FACTORIAL HepG2 Assay for human CCAAT/Enhancer Binding Protein (C/EBP) beta (AID 2282927); conditions: HepG2 Attagene cis-factorial transcription factor reporter; actives raise or lower the signal
CCAAT/enhancer-binding protein beta (Homo sapiens), sequence (P17676 whole entry, looked up): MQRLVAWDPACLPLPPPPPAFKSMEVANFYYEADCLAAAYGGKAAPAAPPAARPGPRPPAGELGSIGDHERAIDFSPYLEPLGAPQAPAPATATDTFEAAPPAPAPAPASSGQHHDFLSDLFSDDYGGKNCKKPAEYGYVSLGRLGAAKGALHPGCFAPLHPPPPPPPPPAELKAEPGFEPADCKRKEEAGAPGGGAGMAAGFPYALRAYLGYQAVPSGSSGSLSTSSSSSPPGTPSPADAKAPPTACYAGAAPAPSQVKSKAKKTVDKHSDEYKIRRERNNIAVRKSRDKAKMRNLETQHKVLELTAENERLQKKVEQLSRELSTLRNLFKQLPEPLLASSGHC
Method in brief: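 HepG2, transient MRTU transfection, 24 h treatment. RT-PCR plus CE fluorescence; DMSO negative control, bidirectional fit.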

[2] = ATG_CMV_CIS: Attagene CIS-FACTORIAL HepG2 Assay for human CMV (Internal Marker) (AID 2282928); conditions: HepG2 CMV promoter reporter, transcription factor profiling; actives raise or lower the signal;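 also: endpoint acts as a background internal control marker rather than a target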
Method in brief: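 HepG2 cells transiently transfected with multiple cis-regulated reporter units; 24 h compound exposure. Reporter mRNA quantified by RT-PCR, 6-FAM primer-extension labeling, HpaI digestion and capillary electrophoresis; bidirectional fitting against DMSO baseline.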

[3] = ATG_DR4_LXR_CIS: Attagene CIS-FACTORIAL HepG2 Assay for human Liver X Receptor (LXR), DR4 submotif (AID 2282929); conditions: HepG2 Attagene DR4 cis-reporter, mRNA transcription; AC50: actives raise or lower the signal unless noted; outcome: actives raise or lower the signal unless noted
Method in brief: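 Endogenous factor activity at a DR4 cis-element is read as reporter mRNA in transiently transfected HepG2 cells. Exposure lasts 24 h; transcripts are amplified, fluorescently labelled and sized by capillary electrophoresis, with DMSO as baseline.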

[4] = target: Aryl hydrocarbon receptor (Homo sapiens) (UniProt P35869); assay: ATG_Ahr_CIS: Attagene CIS-FACTORIAL HepG2 Assay for human Aryl Hydrocarbon Receptor (Ahr) (AID 2282930); conditions: HepG2 AhR cis-factorial reporter transcription; actives raise or lower the signal
Aryl hydrocarbon receptor (Homo sapiens), sequence (P35869 whole entry, looked up): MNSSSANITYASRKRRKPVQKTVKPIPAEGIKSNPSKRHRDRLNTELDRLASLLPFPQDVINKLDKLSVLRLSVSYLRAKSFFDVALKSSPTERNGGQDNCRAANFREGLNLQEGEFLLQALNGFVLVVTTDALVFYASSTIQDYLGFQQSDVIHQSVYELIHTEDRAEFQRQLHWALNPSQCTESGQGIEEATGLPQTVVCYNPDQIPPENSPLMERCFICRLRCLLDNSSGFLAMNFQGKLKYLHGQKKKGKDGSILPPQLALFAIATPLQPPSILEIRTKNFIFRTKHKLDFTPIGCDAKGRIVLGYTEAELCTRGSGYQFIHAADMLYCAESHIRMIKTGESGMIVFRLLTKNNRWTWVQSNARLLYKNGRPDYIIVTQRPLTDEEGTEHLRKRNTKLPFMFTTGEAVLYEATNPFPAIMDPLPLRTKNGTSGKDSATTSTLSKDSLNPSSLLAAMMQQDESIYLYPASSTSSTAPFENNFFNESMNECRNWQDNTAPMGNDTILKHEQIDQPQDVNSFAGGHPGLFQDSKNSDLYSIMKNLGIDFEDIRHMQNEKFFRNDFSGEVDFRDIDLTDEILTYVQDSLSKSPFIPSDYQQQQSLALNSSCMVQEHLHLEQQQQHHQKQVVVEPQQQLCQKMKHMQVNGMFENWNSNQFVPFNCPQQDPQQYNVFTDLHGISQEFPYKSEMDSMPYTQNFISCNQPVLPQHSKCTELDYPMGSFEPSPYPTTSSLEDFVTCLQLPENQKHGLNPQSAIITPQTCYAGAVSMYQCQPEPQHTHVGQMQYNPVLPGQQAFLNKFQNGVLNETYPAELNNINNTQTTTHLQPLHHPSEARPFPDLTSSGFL
Method in brief: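 Endogenous factor activity is tracked through cis-promoter reporter units transfected into HepG2 cells. Transcript levels at 24 h are read by fluorescent RT-PCR and capillary electrophoresis, with activity in either direction scored relative to DMSO.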

[5] = ATG_AP_1_CIS: Attagene CIS-FACTORIAL HepG2 Assay for human Activator Protein 1 (AP-1) (AID 2282931); conditions: HepG2 Attagene cis-factorial AP-1 reporter mRNA; actives raise or lower the signal
Method in brief: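 Fluorescence of labelled PCR fragments separated by capillary electrophoresis gives reporter mRNA levels. HepG2 with transfected cis-regulated reporter units, 24 h exposure; DMSO serves as baseline for bidirectional curve fits.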

[6] = ATG_AP_2_CIS: Attagene CIS-FACTORIAL HepG2 Assay for human Activator Protein 2 (AP-2) (AID 2282932); conditions: HepG2 AP-2 cis-reporter, Attagene transcription factor profiling; AC50: actives raise or lower the signal unless noted; outcome: actives raise or lower the signal unless noted
Method in brief: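 Multiplexed mRNA reporter assay in HepG2: cis-regulated units report endogenous factor activity after 24 h treatment. Fluorescence from capillary electrophoresis of RT-PCR products gives the signal, with DMSO as baseline.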

[7] = ATG_BRE_CIS: Attagene CIS-FACTORIAL HepG2 Assay for human Bone Morphogenetic Protein (BMP) Response Element (BRE) (AID 2282933); conditions: HepG2 BMP response element reporter, Attagene transcription factor profiling; actives raise or lower the signal
Method in brief: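 After a 24 h chemical treatment, transiently transfected HepG2 cells were lysed for RNA; reporter transcripts were quantified by fluorescent RT-PCR and capillary electrophoresis, normalised to DMSO.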

[8] = target: Retinoic acid receptor alpha (Homo sapiens) (UniProt P10276); assay: ATG_DR5_RAR_CIS: Attagene CIS-FACTORIAL HepG2 Assay for human Retinoic Acid Receptor Alpha (RARE), DR5 submotif (AID 2282934); conditions: HepG2 Attagene cis-factorial RARE DR5 reporter, mRNA; actives raise or lower the signal
Retinoic acid receptor alpha (Homo sapiens), sequence (P10276 whole entry, looked up): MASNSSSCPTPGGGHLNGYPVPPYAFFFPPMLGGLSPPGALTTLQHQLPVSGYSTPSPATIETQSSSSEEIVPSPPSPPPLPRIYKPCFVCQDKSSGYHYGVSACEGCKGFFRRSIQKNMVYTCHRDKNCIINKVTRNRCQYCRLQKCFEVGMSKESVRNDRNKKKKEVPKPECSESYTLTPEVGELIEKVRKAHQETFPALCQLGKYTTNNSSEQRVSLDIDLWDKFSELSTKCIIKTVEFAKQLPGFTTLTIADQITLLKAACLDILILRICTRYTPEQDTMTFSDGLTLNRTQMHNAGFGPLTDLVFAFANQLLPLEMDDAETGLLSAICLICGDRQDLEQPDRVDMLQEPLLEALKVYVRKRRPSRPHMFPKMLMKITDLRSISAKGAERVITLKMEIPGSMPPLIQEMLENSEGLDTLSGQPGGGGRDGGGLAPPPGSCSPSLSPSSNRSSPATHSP
Method in brief: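 After 24 h of chemical exposure, transiently transfected HepG2 cells were lysed for total RNA; the DR5-regulated reporter transcript was quantified via RT-PCR and capillary electrophoresis, with activity fitted bidirectionally against DMSO.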

[9] = target: Transcription factor E2F1 (Homo sapiens) (UniProt Q01094); assay: ATG_E2F_CIS: Attagene CIS-FACTORIAL HepG2 Assay for human E2F Transcription Factor 1 (AID 2282935); conditions: HepG2 Attagene cis-reporter, E2F reporter RNA transcripts; actives raise or lower the signal
Transcription factor E2F1 (Homo sapiens), sequence (Q01094 whole entry, looked up): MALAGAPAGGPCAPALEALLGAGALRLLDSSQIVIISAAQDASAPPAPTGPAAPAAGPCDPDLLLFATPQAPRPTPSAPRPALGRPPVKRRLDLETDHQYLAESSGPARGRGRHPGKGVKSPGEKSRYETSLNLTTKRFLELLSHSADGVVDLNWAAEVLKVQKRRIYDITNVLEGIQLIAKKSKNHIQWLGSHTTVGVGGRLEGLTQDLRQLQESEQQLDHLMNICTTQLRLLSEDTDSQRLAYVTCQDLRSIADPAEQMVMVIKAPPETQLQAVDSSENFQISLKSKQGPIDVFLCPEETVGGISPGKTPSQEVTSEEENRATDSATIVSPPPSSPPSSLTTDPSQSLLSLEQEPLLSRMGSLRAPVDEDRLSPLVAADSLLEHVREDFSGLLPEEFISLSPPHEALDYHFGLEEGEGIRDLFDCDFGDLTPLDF
Method in brief: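 Measures reporter transcript levels via RT-PCR with capillary electrophoresis detection in HepG2 cells harboring cis-regulated reporter units; 24 h post-dose; bidirectional curve fitting with DMSO as baseline.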

[10] = ATG_E_Box_CIS: Attagene CIS-FACTORIAL HepG2 Assay for human Enhancer Box (E-box) (AID 2282936); conditions: HepG2 E-box cis-reporter transcription, actives raise or lower the signal
Method in brief: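 First, HepG2 cells receive multiple cis-regulated reporter constructs by transient transfection. Next, chemicals are applied for 24 h. Finally, reporter mRNA is quantified via RT-PCR and capillary electrophoresis, with DMSO as baseline.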

[11] = ATG_M_61_CIS: Attagene CIS-FACTORIAL HepG2 Assay for M61 Transcription Factor (Internal Marker) (AID 2282937); conditions: HepG2 Attagene CIS-FACTORIAL M61 internal marker reporter; actives raise or lower the signal
Method in brief: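 This endpoint serves as an internal background control within a multiplexed HepG2 cis-reporter panel. Cells are exposed for 24 h; reporter mRNA is amplified, fluorescently labelled and sized by capillary electrophoresis, with DMSO as negative control.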

[12] = ATG_EGR_CIS: Attagene CIS-FACTORIAL HepG2 Assay for human Early Growth Response 1 (EGR1) (AID 2282938); conditions: HepG2 Attagene CIS-FACTORIAL EGR reporter mRNA; actives raise or lower the signal
Method in brief: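 HepG2, transient MRTU transfection (cis promoters), 24 h compound. RNA → RT (oligo-dT) → PCR → 6-FAM labelling → HpaI cut → CE fluorescence. Bidirectional fit, DMSO baseline.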

[13] = ATG_M_19_CIS: Attagene CIS-FACTORIAL HepG2 Assay for M19 Transcription Factor (Internal Marker) (AID 2282939); conditions: HepG2 Attagene CIS-FACTORIAL M19 internal marker reporter; actives raise or lower the signal
Method in brief: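 In this multiplexed cell assay, transiently transfected HepG2 reporter units report endogenous transcription-factor activity; after 24 hours of treatment, labelled reporter cDNA fragments are quantified by capillary electrophoresis and fitted bidirectionally against DMSO.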

[14] = ATG_ERE_CIS: Attagene CIS-FACTORIAL HepG2 Assay for Estrogen Response Element (ERE) (AID 2282940); conditions: HepG2 ERE cis-reporter, Attagene RNA transcript; actives raise or lower the signal
Method in brief: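 Measuring endogenous transcription factor output, the assay doses transfected HepG2 cells for 24 hours and quantifies reporter transcripts by fluorescent RT-PCR and capillary electrophoresis, with DMSO as baseline.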

[15] = ATG_Ets_CIS: Attagene CIS-FACTORIAL HepG2 Assay for human Erythroblast Transformation Specific (ETS) (AID 2282941); conditions: HepG2 ETS cis-reporter transcription; AC50: actives raise or lower the signal unless noted; outcome: actives raise or lower the signal unless noted
Method in brief: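 HepG2 cells transiently transfected with cis-promoter reporter transcription units were dosed for 24 h; reporter mRNA was measured by RT-PCR, 6-FAM primer extension, HpaI digestion and capillary electrophoresis, with bidirectional fitting against DMSO baseline.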

[16] = target: Hepatocyte nuclear factor 3-beta (Homo sapiens) (UniProt Q9Y261); assay: ATG_FoxA2_CIS: Attagene CIS-FACTORIAL HepG2 Assay for human Forkhead box A2 (FOXA2) (AID 2282942); conditions: HepG2 cis-reporter transcription factor activity, 24 h; actives raise or lower the signal
Hepatocyte nuclear factor 3-beta (Homo sapiens), sequence (Q9Y261 whole entry, looked up): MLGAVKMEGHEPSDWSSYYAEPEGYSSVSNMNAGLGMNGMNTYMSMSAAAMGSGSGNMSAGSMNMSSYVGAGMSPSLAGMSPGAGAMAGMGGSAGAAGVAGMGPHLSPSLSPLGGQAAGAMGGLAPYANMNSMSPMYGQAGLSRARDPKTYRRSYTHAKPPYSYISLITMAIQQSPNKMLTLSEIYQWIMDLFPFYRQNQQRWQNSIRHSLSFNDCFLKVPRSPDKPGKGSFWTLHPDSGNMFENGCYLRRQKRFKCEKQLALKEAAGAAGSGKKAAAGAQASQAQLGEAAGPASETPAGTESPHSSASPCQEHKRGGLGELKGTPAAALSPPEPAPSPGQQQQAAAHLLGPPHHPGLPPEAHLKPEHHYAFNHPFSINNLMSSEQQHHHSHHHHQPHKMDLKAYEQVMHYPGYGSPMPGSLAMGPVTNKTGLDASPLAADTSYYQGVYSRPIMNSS
Method in brief: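 Cells: HepG2, transient multiplex reporter transfection. Exposure 24 h. Detection: reporter-specific RT-PCR, fluorescent labelling, restriction digest, capillary electrophoresis. Analysis: bidirectional curve fit, DMSO as negative control.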

[17] = ATG_GATA_CIS: Attagene CIS-FACTORIAL HepG2 Assay for human GATA Binding Protein (AID 2282944); conditions: HepG2 GATA cis-element reporter, Attagene multiplex mRNA; actives raise or lower the signal
Method in brief: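 Measures endogenous transcription factor-driven reporter mRNA in HepG2 cells transiently carrying cis-regulated constructs. 24 h dosing; RNA via oligo(dT) reverse transcription, PCR, HpaI digestion, capillary electrophoresis; fitted relative to DMSO.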

[18] = ATG_GLI_CIS: Attagene CIS-FACTORIAL HepG2 Assay for human Zinc Finger Protein GLI1 (AID 2282945); conditions: HepG2, Attagene cis-factorial reporter mRNA, GLI element; actives raise or lower the signal
Method in brief: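 Transiently transfected HepG2 cells report endogenous transcription factor activity via cis-element-driven reporter units. After 24 h compound exposure, reporter mRNA was measured by RT-PCR with capillary electrophoresis; bidirectional fitting against DMSO baseline.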

[19] = target: Bile acid receptor (Homo sapiens) (UniProt Q96RI1); assay: ATG_IR1_CIS: Attagene CIS-FACTORIAL HepG2 Assay for human Nuclear Receptor Subfamily 1 Group H Member 4 (NR1H4), IR1 submotif (AID 2282946); conditions: IR1 reporter transcription, actives raise or lower the signal
Bile acid receptor (Homo sapiens), sequence (Q96RI1 whole entry, looked up): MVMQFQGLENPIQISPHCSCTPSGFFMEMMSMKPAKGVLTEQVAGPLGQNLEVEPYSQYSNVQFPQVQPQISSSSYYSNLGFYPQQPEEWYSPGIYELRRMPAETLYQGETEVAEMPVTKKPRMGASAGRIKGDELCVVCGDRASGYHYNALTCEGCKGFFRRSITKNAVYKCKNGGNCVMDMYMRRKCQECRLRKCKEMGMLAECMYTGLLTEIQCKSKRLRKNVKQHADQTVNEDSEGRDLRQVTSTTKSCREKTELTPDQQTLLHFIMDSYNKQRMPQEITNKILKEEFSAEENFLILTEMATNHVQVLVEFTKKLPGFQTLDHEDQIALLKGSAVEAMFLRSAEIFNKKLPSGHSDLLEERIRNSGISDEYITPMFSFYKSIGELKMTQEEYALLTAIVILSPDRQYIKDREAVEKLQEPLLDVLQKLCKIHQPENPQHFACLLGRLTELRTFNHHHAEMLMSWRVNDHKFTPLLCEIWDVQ
Method in brief: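 HepG2 cells transiently transfected with multiple cis-promoter-driven reporter units to measure endogenous transcription factor activity; 24 h exposure. Reporter mRNA read by RT-PCR, FAM labelling, HpaI digestion and capillary electrophoresis. Bidirectional fit versus DMSO.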

[20] = ATG_FoxO_CIS: Attagene CIS-FACTORIAL HepG2 Assay for human Forkhead box O (FoxO) (AID 2282943); conditions: HepG2 Attagene cis-reporter, FoxO element, mRNA; actives raise or lower the signal
Method in brief: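 Transfected HepG2 reporter cells exposed to test chemical for 24 h; reporter RNA measured by reverse transcription, PCR and fluorescent capillary electrophoresis; curves fitted for increases and decreases against DMSO.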

Measured: AC50

CCO[Si](C)(C)OCC
not listed: [20]
inactive: all other assays above

O=C1OC2(c3ccccc31)c1cc(I)c(O)c(I)c1Oc1c2cc(I)c(O)c1I
active: [2] 40.5 µM | [4] 15.4 µM and 27.3 µM and 27.9 µM | [7] 88.1 µM and 82.7 µM | [10] 34.6 µM | [12] 36.1 µM and 29.8 µM | [16] 29.9 µM
inactive: [1] | [2] | [3] | [5] | [7] | [8] | [10] | [12] | [13] | [15] | [16] | [20] | [17]

NCc1cccc(CN)c1
inactive: all assays above

CCC(C)c1nccnc1OC (configuration not stated)
not listed: [15] | [18]
inactive: all other assays above

CC(=O)CC(C)C
not listed: [14] | [18]
inactive: all other assays above

CC[N+](CC)(CC)Cc1ccccc1
not listed: [13]
inactive: all other assays above

CCCCCCCCC(C)=O
not listed: [18]
inactive: all other assays above
